Values without a mark were called inactive. Unless noted, calls follow the shape of the dose curve; as a rule, active = well fitted curve in either direction with a large enough effect (not every such curve was filed as active); inconclusive = small, poorly fitted or top-dose-only effect, or another doubt; inactive = flat fitted curve, though single readings scatter. Results filed as inconclusive are left out.

Chain of Lysosomal acid glucosylceramidase (Homo sapiens) (P04062 whole entry, looked up): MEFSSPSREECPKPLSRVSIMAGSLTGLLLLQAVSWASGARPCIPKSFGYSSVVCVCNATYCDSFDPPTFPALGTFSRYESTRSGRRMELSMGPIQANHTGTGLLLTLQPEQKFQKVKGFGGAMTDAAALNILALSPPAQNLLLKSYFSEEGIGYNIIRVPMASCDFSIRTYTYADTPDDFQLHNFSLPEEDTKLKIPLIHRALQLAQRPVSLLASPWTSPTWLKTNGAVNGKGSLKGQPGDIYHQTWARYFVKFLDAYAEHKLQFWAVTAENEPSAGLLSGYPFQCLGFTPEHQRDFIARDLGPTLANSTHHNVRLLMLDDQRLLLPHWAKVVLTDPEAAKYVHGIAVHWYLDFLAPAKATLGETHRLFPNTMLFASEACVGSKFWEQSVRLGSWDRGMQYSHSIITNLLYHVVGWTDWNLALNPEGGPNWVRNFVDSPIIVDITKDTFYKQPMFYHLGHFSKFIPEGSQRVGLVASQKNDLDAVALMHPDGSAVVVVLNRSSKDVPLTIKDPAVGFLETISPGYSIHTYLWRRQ

For the first assay, the target named is Lysosomal acid glucosylceramidase (Homo sapiens) (UniProt P04062). Nature of the assay: Glucocerebrosidase-p2 (AID 348; in the data active = potency below about 10 µM; also: potency is read from the fitted curve at half-maximal effect). The following applies: purified GBA, blue fluorogenic substrate, 40 min. The gist of the method:
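Compounds titrated from 0.6 nM upwards against 0.2 nM enzyme in pH 5.9 citric acid/KH2PO4, taurocholate, tween-20; blue fluorogenic substrate 80 uM, 40 min room temperature, stopped and read Ex 365/Em 440 for AC50.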
For `CN(C)CCCN=C(N)N`, the Potency is more than 11.4 µM.
Still for that read-out and setting: in the case of `N#CCCn1c(=O)c(-c2cc(F)cc(F)c2)nc2cnc(Oc3cccc(Cl)c3)nc21` it was more than 11.4 µM; in that of `O=C(O)c1cc(C(=O)O)cc(N2C(=O)c3ccccc3C2=O)c1`, more than 11.4 µM; in that of `O=S(=O)(O)c1cc(S(=O)(=O)O)c2c(N=Nc3cccc4ccccc34)c(O)ccc2c1`, more than 11.4 µM.
For `C#CCOC(=O)[C@H](N)CC(N)=O`, the Potency was more than 11.4 µM.
As for `Cc1ccc(N=Nc2c(O)ccc3cc(S(=O)(=O)O)ccc23)cc1`, the Potency was more than 11.4 µM.
On to `Cc1ccc(N=Nc2c(O)c(S(=O)(=O)O)cc3cc(S(=O)(=O)O)ccc23)c(C)c1`, for which the Potency is more than 11.4 µM.
For `CN(Cc1cc(Br)cc(Br)c1O)Cc1c(O)ccc2ccccc12`, the Potency was more than 11.4 µM.
Same read-out and setting: in the case of `O=C(O)CC(CC(=O)O)C(=O)O` it was more than 11.4 µM.
On the same count and under the same terms, in the case of `O=S(=O)(O)c1cc(O)c2c(O)c(N=Nc3cccc4ccccc34)c(S(=O)(=O)O)cc2c1` it was more than 11.4 µM.
The same measure, in the same setting: in the case of `COCCn1c(=O)c(-c2ccc(OC)cc2)nc2cnc(Oc3ccccc3)nc21` it was more than 11.4 µM.
`CNS(=O)(=O)c1ccccc1C(=N)c1ccccc1`: the Potency was more than 11.4 µM.
In the case of `C[N+]1(CCN=C=NC2CCCCC2)CCOCC1`, the Potency was more than 11.4 µM.
Turning to `O=S(=O)(O)c1ccc(N=Nc2ccc3c(S(=O)(=O)O)cccc3c2O)c2ccccc12`, the Potency was more than 11.4 µM.
On to `CN(C)CN1CSC(=S)N(CN(C)C)C1`, for which the Potency was more than 11.4 µM.
For the compound `FC(F)(F)c1cc(NC(=S)N2c3ccccc3-n3cccc3[C@H]2c2cccnc2)cc(C(F)(F)F)c1`, the Potency is more than 11.4 µM.
Turning to `COc1ccc([C@@H](C)c2cc3c(cc2O)OCO3)cc1`, the Potency was more than 11.4 µM.
Consider `CN(C)Cc1cc(C(C)(C)C)cc(CNC2CCCCC2)c1O`, for which the Potency was more than 11.4 µM.
Take `O=C1OC2(c3ccc(O)cc3Oc3cc(O)ccc32)c2c1c(-c1ccccc1)c(-c1ccccc1)c(-c1ccccc1)c2-c1ccccc1`: the Potency was more than 11.4 µM.
The same measure, in the same setting: in the case of `O=S(=O)(O)c1ccc2c(N=Nc3c(O)ccc4ccccc34)cccc2c1` it was more than 11.4 µM; in that of `Nc1cc2c(nc3c4ccccc4c(N)cc3[n+]2-c2cccc3ccccc23)c2ccccc12` (tested in a mixture with another compound), more than 11.4 µM.
Take `O=S(=O)(O)c1ccc2c(N=Nc3cccc4ccccc34)c(O)c(S(=O)(=O)O)cc2c1`: the Potency was more than 11.4 µM.
Consider `S[C@@H]1CCCN(Cc2ccccc2)C1`, for which the Potency is more than 11.4 µM.
On to `CS(=O)(=O)c1ccc(/C=N\NC(N)=S)cc1`, for which the Potency is more than 11.4 µM.
With `N#CC(=NCCO)C1=C(O)c2ccccc2C1=O`, the Potency is more than 11.4 µM.
For the compound `Cc1ccc(CCCC(=O)O)cc1C`, the Potency is more than 11.4 µM.

System in another assay: not listed separately
As to the kind of experiment: AP1 Signaling Pathway (AID 357).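 Also: ME-180 reporter cells stimulated with EGF at its EC50 level; % is scaled to controls: 0 for no effect and ±100 for the full control effect.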 To be noted: ME-180 (cervical carcinoma) AP-1-bla reporter, EGF-induced, beta-lactamase ratio, 5 h; at 7.69 µM (top of the series) unless noted. The gist of the method: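 Titration-series screen for positive or negative modulators of EC50 EGF-induced signaling in ME-180 cells carrying an AP-1-driven beta-lactamase reporter. After 5 hours at 37 degrees Celsius, CCF4 460nm/530nm emission ratio gave %Activity; AC50 values derived.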
For `Cc1noc(C)c1C(=O)N1CCC2(CC1)CN(c1cccc(-c3ccccc3)c1)C2`, the activity change, negative = inhibition is -13.8%.
For the compound `O=C1c2ccccc2[C@@H]([C@@H]2c3ccccc3C(=O)c3cc(Br)ccc32)c2ccc(Br)cc21`, the activity change, negative = inhibition was -5.16%.
With `O=C(O)c1ccccc1-c1ccccc1C(=O)c1ccccc1`, the activity change, negative = inhibition was 6.33%.
Turning to `N[C@@H](CSCc1ccccc1)C(=O)O`, the activity change, negative = inhibition is 14.5%.
Consider `O=C1c2ccccc2C(=O)c2c(Nc3cc4c5c(ccc6c7ccc8c9c(cc(Nc%10cccc%11c%10C(=O)c%10ccccc%10C%11=O)c(c3c56)c97)-c3ccccc3C8=O)C(=O)c3ccccc3-4)cccc21`, for which the activity change, negative = inhibition is 11.6%.
For `O=S(=O)(O)c1ccc(NN(c2c(O)ccc3ccccc23)S(=O)(=O)O)cc1`, the activity change, negative = inhibition is 8.88%.
As to `O=S(=O)(O)c1ccc(-c2nnc(-c3ccccn3)nc2-c2ccc(S(=O)(=O)O)o2)o1`, the activity change, negative = inhibition was 4.23%.
The same measure, in the same setting: in the case of `COc1ccc(C(=O)N2CCC3(CC2)CN(c2ccccc2)C3)cc1` it was -16.2%; in that of `C[C@@H]1CCCC(CC(=O)O)(CC(=O)O)C1`, -2.04%.
On the same count and under the same terms, in the case of `CN(C)c1ccc(C(c2ccc(N(C)C)cc2)c2ccc([N+](=O)[O-])cc2)cc1` it was 5.91%.
On the same count and under the same terms, in the case of `O=C(O)C1C(C(=O)O)C(C(=O)O)C1C(=O)O` (stereo not given) it was -0.701%; in that of `Nc1nc(C(=O)O)c(N=Nc2ccccc2)c(=O)[nH]1`, 4.49%.
Take `S=c1nc(-c2nc(=S)[nH]c3c2CCCCCCCCCC3)c2c([nH]1)CCCCCCCCCC2`: the activity change, negative = inhibition was -8.81%.
Same read-out and setting: in the case of `CN(C)CCCN=C(N)N` it was 11.7%; in that of `N#CCCn1c(=O)c(-c2cc(F)cc(F)c2)nc2cnc(Oc3cccc(Cl)c3)nc21`, -12.5%; in that of `O=C(O)c1cc(C(=O)O)cc(N2C(=O)c3ccccc3C2=O)c1`, 4.16%.
Take `O=S(=O)(O)c1cc(S(=O)(=O)O)c2c(N=Nc3cccc4ccccc34)c(O)ccc2c1`: the activity change, negative = inhibition is 4.87%.
Turning to `C#CCOC(=O)[C@H](N)CC(N)=O`, the activity change, negative = inhibition was 0.665%.
Same read-out and setting: in the case of `Cc1ccc(N=Nc2c(O)ccc3cc(S(=O)(=O)O)ccc23)cc1` it was -18.1%; in that of `Cc1ccc(N=Nc2c(O)c(S(=O)(=O)O)cc3cc(S(=O)(=O)O)ccc23)c(C)c1`, 19.9%; in that of `CN(Cc1cc(Br)cc(Br)c1O)Cc1c(O)ccc2ccccc12`, 3.01%.
On the same count and under the same terms, in the case of `O=C(O)CC(CC(=O)O)C(=O)O` it was -1.11%.
Still for that read-out and setting: in the case of `O=S(=O)(O)c1cc(O)c2c(O)c(N=Nc3cccc4ccccc34)c(S(=O)(=O)O)cc2c1` it was -2.93%.
`COCCn1c(=O)c(-c2ccc(OC)cc2)nc2cnc(Oc3ccccc3)nc21`: the activity change, negative = inhibition was -9.38%.
As to `CNS(=O)(=O)c1ccccc1C(=N)c1ccccc1`, the activity change, negative = inhibition is -4.6%.
`C[N+]1(CCN=C=NC2CCCCC2)CCOCC1`: the activity change, negative = inhibition was 9.01%.
As for `O=S(=O)(O)c1ccc(N=Nc2ccc3c(S(=O)(=O)O)cccc3c2O)c2ccccc12`, the activity change, negative = inhibition is 1.08%.
For `CN(C)CN1CSC(=S)N(CN(C)C)C1`, the activity change, negative = inhibition was -2.13%.
`FC(F)(F)c1cc(NC(=S)N2c3ccccc3-n3cccc3[C@H]2c2cccnc2)cc(C(F)(F)F)c1`: the activity change, negative = inhibition is -2.69%.
On the same count and under the same terms, in the case of `COc1ccc([C@@H](C)c2cc3c(cc2O)OCO3)cc1` it was -11.5%; in that of `CN(C)Cc1cc(C(C)(C)C)cc(CNC2CCCCC2)c1O`, -6.47%; in that of `O=C1OC2(c3ccc(O)cc3Oc3cc(O)ccc32)c2c1c(-c1ccccc1)c(-c1ccccc1)c(-c1ccccc1)c2-c1ccccc1`, -28.2%.
In the case of `O=S(=O)(O)c1ccc2c(N=Nc3c(O)ccc4ccccc34)cccc2c1`, the activity change, negative = inhibition was -13.3%.
Take `Nc1cc2c(nc3c4ccccc4c(N)cc3[n+]2-c2cccc3ccccc23)c2ccccc12` (tested in a mixture with another compound): the activity change, negative = inhibition was 11.3%.
Regarding `O=S(=O)(O)c1ccc2c(N=Nc3cccc4ccccc34)c(O)c(S(=O)(=O)O)cc2c1`, the activity change, negative = inhibition was -5.27%.
Still for that read-out and setting: in the case of `S[C@@H]1CCCN(Cc2ccccc2)C1` it was 1.2%; in that of `CS(=O)(=O)c1ccc(/C=N\NC(N)=S)cc1`, 2.65%; in that of `N#CC(=NCCO)C1=C(O)c2ccccc2C1=O`, -1.5%.
For `Cc1ccc(CCCC(=O)O)cc1C`, the activity change, negative = inhibition was 2.32%.

(Values after PubChem BioAssay (NCATS).)
